Compound activity: PubChem BioAssay, several laboratories
Sampled rows, rich in hits. Any-hit rate of the full collection: about 3.8%.
Jurkat NFkB inh: inhibitors of induced NF-kB luciferase reporter, primary screen, TCR NF-kB activation inhibitor project, cell-based, luminescence, uHTS. Jurkat, PMA/ionomycin-induced NF-kB luciferase reporter. inhibition, % at 4 µM. 330,000 tested, 0.53% active; in the data active means inhibition above about 50%
Mdm2 MdmX PPI: inhibitors of human Mdm2-MdmX association, primary screen, cell-based, luminescence, split luciferase, SaOS-2, uHTS; Protein Mdm4 (Homo sapiens) + E3 ubiquitin-protein ligase Mdm2 (Homo sapiens), …; SaOS-2 split-luciferase Mdm2/MdmX complementation; inhibition, % at 8 µM; 330,000 tested, 3% active;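 active means inhibition of at least 50% at 8 µM in the primary screen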
Shn3 3UTR inh: reduction of Shn3 3'UTR firefly luciferase signal, primary screen, Schnurri-3 inhibitor project, cell-based, Clone20 osteoblasts, set 2 | Clone20 osteoblast Shn3 3'UTR firefly luciferase, 24 h | inhibition, % at 12.5 µM | 360,000 tested, 0.52% active | AID 588674, 2011;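 active means mean inhibition of at least 75% with every replicate also reaching 75%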;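 further: 0% = median of neutral control wells and 100% = pilot-screen positive control compound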
697 NFkB inh: inhibitors of PMA/ionomycin-induced NF-kB reporter, 697 cells, primary screen, B-cell NF-kB inhibitor project, cell-based, luminescence, uHTS. AID 435022, 2010. 330,000 tested, 0.33% active. inhibition, % at 4 µM. 697 B-cell NF-kB luciferase reporter, 16 h; in the data active means inhibition above about 35%
Gli-Sufu antag: Gli-Sufu pathway antagonists, primary screen, luciferase luminescence, Sufu-KO-LIGHT cells, uHTS. Sufu-KO-LIGHT fibroblasts, Gli luciferase reporter luminescence. inhibition, % at 5 µM. 340,000 tested, 0.74% active. AID 588413, 2011;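 active means inhibition above about 55%, limit read from the data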;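 further: 0% = DMSO-treated cells and 100% = wells with medium but no cells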
697 NFkB conf: PMA/ionomycin-induced NF-kB reporter inhibitors, 697 retest, confirmation, B-cell NF-kB inhibitor project, cell-based, luminescence, single concentration; shares compounds with 697 NFkB inh; AID 449746, 2010; 697 B-cell NF-kB luciferase, 16 h; 2,000 tested, 35% active; inhibition, % at 4 µM; in the data active means inhibition mostly above about 28%, no sharp cut-off; inactive means mostly below about 22%
Mdm2 MdmX conf: Mdm2-MdmX complex disruptors, retested hits, confirmation, luminescence, single concentration; shares compounds with Mdm2 MdmX PPI; Mdm2-MdmX binding, luminescent assay; inhibition, % at 8 µM; 10,000 tested, 55% active; in the data active means inhibition above about 40%
FLuc counter: full-length luciferase signal inhibition, confirmation, counter-screen for Mdm2/MdmX interaction inhibitor project, cell-based, single concentration, SaOS-2; shares compounds with Mdm2 MdmX PPI; SaOS-2 full-length luciferase counterscreen, luminescence; inhibition, % at 8 µM; 6,200 tested, 77% active; AID 504607, 2011;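 active means mean inhibition at 8 µM reaching about 37%, which flags the compound as non-specific, limit read from the data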;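 further: p53-null SaOS-2 cells with luciferase driven by a doxycycline-inducible promoter; compound on cells about two nights before reading with doxycycline added after day one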
* marks the source's active call; other numbers are inactive results.

`Cc1noc(C)c1S(=O)(=O)N1CCCC1C(=O)O` (centres undefined) gave Jurkat NFkB inh 8, Mdm2 MdmX PPI -2, Shn3 3UTR inh 2, 697 NFkB inh -1 and Gli-Sufu antag 23.
`Cc1ccccc1-c1cc2nc(Oc3ccc4c(c3)OCO4)n(C)c(=O)c2s1` gave Shn3 3UTR inh 0.
O=[N+]([O-])c1ccc(O)c(-c2cc(C(F)(F)F)nc(-c3ccccc3)n2)c1 was read as Jurkat NFkB inh 45, Mdm2 MdmX PPI 95*, Shn3 3UTR inh 90*, 697 NFkB inh inactive, Gli-Sufu antag 88*, 697 NFkB conf -460, Mdm2 MdmX conf 99* and FLuc counter 52*.
For Cc1[nH]c2ccccc2c1/C=N/Nc1nc(Nc2ccc(F)cc2)nc(N2CCOCC2)n1 the results were Jurkat NFkB inh 32, Mdm2 MdmX PPI 87*, Shn3 3UTR inh 4, 697 NFkB inh 48*, Gli-Sufu antag 2, 697 NFkB conf 60*, Mdm2 MdmX conf 40 and FLuc counter 101*.
Screening COc1ccc(Nc2nccc(-c3cccc(N)c3)n2)cc1 returned Jurkat NFkB inh -117, Mdm2 MdmX PPI 65*, Shn3 3UTR inh -174, 697 NFkB inh -273, Gli-Sufu antag -130, 697 NFkB conf -177 and Mdm2 MdmX conf -13.
For CCN(CC)CCOC(=O)c1ccc(NC(=O)COc2cc(=O)n(CC)c3ccccc23)cc1 the results were Jurkat NFkB inh 5, Mdm2 MdmX PPI 27, Shn3 3UTR inh -10, 697 NFkB inh 39*, Gli-Sufu antag 7 and 697 NFkB conf 45*.
`Cc1cccc(Cn2nc(C(C)(C)C)cc2C(=O)Nc2ccc(F)cc2)c1` gave Jurkat NFkB inh -45, Mdm2 MdmX PPI 87*, Shn3 3UTR inh 0, 697 NFkB inh -299, Gli-Sufu antag -6, 697 NFkB conf -370, Mdm2 MdmX conf 81* and FLuc counter 31.
COc1cc(NC(=O)CCNS(=O)(=O)c2ccc3c(c2)CCC(=O)N3)cc(OC)c1 was read as Jurkat NFkB inh 7, Mdm2 MdmX PPI 3, Shn3 3UTR inh 15, 697 NFkB inh -22 and Gli-Sufu antag 2.
Screening Fc1ccc(C2=Nn3c(nnc3-c3n[nH]c4c3CCC4)SC2)cc1 returned Jurkat NFkB inh -9, Mdm2 MdmX PPI 76*, Shn3 3UTR inh 10, 697 NFkB inh 44*, Gli-Sufu antag 18, 697 NFkB conf 53*, Mdm2 MdmX conf 44* and FLuc counter 82*.
Screening CCN(CC)c1ccc2cc(-c3nc4ccccc4[nH]3)c(=O)oc2c1 returned Jurkat NFkB inh -149, Mdm2 MdmX PPI 67*, Shn3 3UTR inh 49, 697 NFkB inh -303, Gli-Sufu antag -58, 697 NFkB conf -375, Mdm2 MdmX conf 47* and FLuc counter 45*.
Screening COc1cccc(/C=C2\SC(=S)N(CCCC(=O)NC3=NCCS3)C2=O)c1 returned Jurkat NFkB inh 14, Mdm2 MdmX PPI 63*, Shn3 3UTR inh 20, 697 NFkB inh 42*, Gli-Sufu antag 4, 697 NFkB conf 51* and Mdm2 MdmX conf 15.
C#CCOCCOCCOCCNc1nc(N2CCN(C(=O)[C@H](C(C)C)n3cc(CCO)nn3)CC2)nc(N2CCN(C(=O)[C@H]([C@@H](C)CC)n3cc(CCC(=O)O)nn3)CC2)n1 was read as Shn3 3UTR inh 4 and Gli-Sufu antag -10.
Screening N/C(=N\OC(=O)/C=C/c1ccccc1Cl)c1ccccn1 returned Jurkat NFkB inh -113, Mdm2 MdmX PPI -38, Shn3 3UTR inh 0, 697 NFkB inh -318, Gli-Sufu antag -62 and 697 NFkB conf -276.
`COc1ccc(-n2nnnc2S(=O)(=O)CC(=O)N2CCCCC2)cc1` gave Jurkat NFkB inh 15, Mdm2 MdmX PPI 97*, Shn3 3UTR inh 92*, 697 NFkB inh 39*, Gli-Sufu antag 6, 697 NFkB conf 60*, Mdm2 MdmX conf 96* and FLuc counter 14.
`CCOC(=O)c1c(S(=O)(=O)NCC(C)c2ccccc2)c(C)n(C)c1C` (centres undefined) gave Jurkat NFkB inh 11, Mdm2 MdmX PPI -19, Shn3 3UTR inh -4, 697 NFkB inh -31 and Gli-Sufu antag -5.
For Cc1sc2ncnc(N3CCC(C(=O)Nc4nc(-c5ccc(F)cc5)cs4)CC3)c2c1C the results were Jurkat NFkB inh 8, Mdm2 MdmX PPI 94*, Shn3 3UTR inh 20, 697 NFkB inh -282, Gli-Sufu antag 6, 697 NFkB conf -45, Mdm2 MdmX conf 90* and FLuc counter 60*.
Screening Cc1cc(=O)oc2cc(Oc3ncccc3[N+](=O)[O-])ccc12 returned Jurkat NFkB inh -3, Mdm2 MdmX PPI 1, Shn3 3UTR inh -6, 697 NFkB inh 12 and Gli-Sufu antag -8.
`CCNC(=O)COc1cccc2ccccc12` gave Jurkat NFkB inh 9, Mdm2 MdmX PPI 11, Shn3 3UTR inh 4, 697 NFkB inh 13 and Gli-Sufu antag 3.
Screening Cc1ccc(CC(=O)Nc2nc3c(s2)CCCC3)cc1 returned Jurkat NFkB inh -77, Mdm2 MdmX PPI 87*, Shn3 3UTR inh -12, 697 NFkB inh inactive, Gli-Sufu antag -8, 697 NFkB conf -483, Mdm2 MdmX conf 79* and FLuc counter 37*.
Screening CC1=NN(C(N)=S)C(=O)C1N=Nc1ccc(Br)cc1 (centres undefined) returned Jurkat NFkB inh -93, Mdm2 MdmX PPI -78, Shn3 3UTR inh -82, 697 NFkB inh -314, Gli-Sufu antag -49 and 697 NFkB conf -7.
O=C(Nc1ccccc1)c1nc[nH]c1C(=O)NCCNC(=O)c1[nH]cnc1C(=O)Nc1ccccc1 was read as Jurkat NFkB inh 13, Mdm2 MdmX PPI 47, Shn3 3UTR inh 13, 697 NFkB inh 24 and Gli-Sufu antag 1.
Cc1cc(/C=C2\Cc3ccccc3C2=O)c(C)n1-c1ccccc1 was read as Jurkat NFkB inh -24, Mdm2 MdmX PPI 80*, Shn3 3UTR inh 47, 697 NFkB inh -310, Gli-Sufu antag 16, 697 NFkB conf -193, Mdm2 MdmX conf 64* and FLuc counter 73*.
